Compounds with a hit are over-represented: about 3.8% of the library has one in this group of screens.
Nrf2 activator: activates Nrf2 signaling | AREc32 ARE-luciferase reporter (MCF7-derived line), luminescence, 24 h | Potency, µM (titrated, usually from 46.1 µM), inactives show top-dose activation, hits mostly activators | 410,000 tested, 0.31% active | AID 624171; further: % of control where 0% means no effect; nearly all actives have a fitted effect of over 65% in size
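For detection, Steady-Glo was added and plates sat 30 min at RT; before that, AREc32_Fluc cells grown overnight in OPTI-MEM/5% FBS had been treated with 23 nL compound for 24 hr at 37 deg C.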
Nrf2 inh: inhibitors of Nrf2 signaling. A549 ARE-Fluc reporter, luciferase luminescence, 18-24 h. 360,000 tested, 2.1% active. Potency, µM (highest dose often 46 µM), without a hit: at the highest dose activity change, negative = inhibition, actives largely listed as inhibitors; further: on the % scale 0 is the no-effect control and ±100 the full control effect; nearly all actives have a fitted effect of over 60% in size
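In this cell-based qHTS, ARE-driven firefly luciferase in A549 cells reports Nrf2 activity; the luminescent signal after BugLite lysis is the measured value, with a prior CellTiter-Fluor read for cell health.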
ELG1 repair inh: blocks ELG1-dependent DNA repair in HEK293T cells; 330,000 tested, 2.3% active; HEK293T ELG1-luciferase reporter, luminescence, 16 h; DNA damage induced by 5-fluorouridine; Potency, µM (titrated, usually from 46.1 µM), for inactives: at the highest dose activity change, negative = inhibition, usual class: inhibitors; further: on the % scale 0 is the no-effect control and ±100 the full control effect; nearly all actives have a fitted effect of over 55% in size
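DMSO vehicle served as the neutral condition. Each well held 2,000 cells given 5-fluorouridine plus compound; after 16 hr at 37 °C/5% CO2, ONE-Glo was added and luciferase measured 30 min later.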
A549 tox-1: counter-screen for Nrf2 inhibitors: cytotoxicity in A549 cells | AID 504648 | A549 ARE-Fluc cells, CellTiter-Fluor viability, 18-24 h | 390,000 tested, 0.16% active | Potency, µM (top dose mostly 46 µM), for inactives: at the top dose activity change, negative = cytotoxicity, hits mostly inhibitors; further: on the % scale 0 is the no-effect control and ±100 the full control effect
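Cytotoxicity counterscreen: CellTiter-Fluor fluorescence was measured in A549 ARE_Fluc cells after 18-24 h of compound exposure in a concentration series. The subsequent BugLite luminescent read reports ARE-luciferase activity.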
IDH1 R132H inh: human IDH1 R132H inhibition; Potency, µM (top dose mostly 76.6 µM), for inactives: at the highest dose activity change, negative = inhibition, actives largely listed as inhibitors; IDH1-R132H enzyme, NADPH consumption, diaphorase/resazurin fluorescence; O75874; 390,000 tested, 0.093% active; further: on the % scale 0 is the no-effect control and ±100 the full control effect; nearly all actives have a fitted effect of over 65% in size
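IDH1-R132H (0.5 ug/mL) preincubated 30 min with compound, then NADPH (0.016 mM) and alpha-KG (2 mM) added; 80 min at RT, pH 7.5. Remaining NADPH coupled via diaphorase/resazurin to fluorescence (540/590 nm); concentration-response curves normalized to no-enzyme control.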
FLuc enzyme inh: counter-screen for Nrf2 inhibitors: firefly luciferase enzyme inhibition; shares compounds with Nrf2 inh; purified firefly luciferase, luminescence inhibition; 1,400 tested, 4% active; Potency, µM (titrated, usually from 57.5 µM), for the others: at the highest dose activity change, negative = inhibition, hits mostly inhibitors; further: on the % scale 0 is the no-effect control and ±100 the full control effect; nearly all actives have a fitted effect of over 65% in size
Target sequence (P08659 whole entry, looked up): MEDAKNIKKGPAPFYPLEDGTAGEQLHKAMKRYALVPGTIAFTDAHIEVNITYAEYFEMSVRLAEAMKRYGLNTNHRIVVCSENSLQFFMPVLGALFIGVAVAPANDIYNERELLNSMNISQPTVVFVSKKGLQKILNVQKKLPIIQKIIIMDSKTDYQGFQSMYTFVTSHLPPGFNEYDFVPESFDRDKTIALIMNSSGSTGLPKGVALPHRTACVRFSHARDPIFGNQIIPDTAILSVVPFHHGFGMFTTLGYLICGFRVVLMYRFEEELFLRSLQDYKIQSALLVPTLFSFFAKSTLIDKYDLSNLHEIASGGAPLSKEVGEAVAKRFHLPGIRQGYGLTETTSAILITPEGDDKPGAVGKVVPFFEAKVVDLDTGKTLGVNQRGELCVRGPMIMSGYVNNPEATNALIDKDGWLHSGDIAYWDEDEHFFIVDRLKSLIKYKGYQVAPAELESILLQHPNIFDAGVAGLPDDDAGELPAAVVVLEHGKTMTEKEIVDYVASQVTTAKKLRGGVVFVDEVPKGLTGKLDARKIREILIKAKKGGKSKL
A549 tox-2: toxic to A549 ARE-Fluc cells in Nrf2 counterscreen; shares compounds with Nrf2 inh; A549 ARE-Fluc cells, cytotoxicity counterscreen; Potency, µM (top dose mostly 46.1 µM), for inactives: at the highest dose activity change, negative = cytotoxicity, actives largely listed as inhibitors; 1,400 tested, 2% active; AID 720523;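 further: cells exposed to compounds for 18 to 24 hours; on the % scale 0 is the no-effect control and ±100 the full control effect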
Nrf2 ARE inh: reduces Nrf2 ARE reporter signal in A549 cells; shares compounds with Nrf2 inh; A549 ARE-firefly luciferase reporter, luminescence; Potency, µM (top dose mostly 46.1 µM), for the others: at the top dose activity change, negative = inhibition, hits mostly inhibitors; 1,400 tested, 74% active; AID 720524; further: on the % scale 0 is the no-effect control and ±100 the full control effect; nearly all actives have a fitted effect of over 65% in size
Starred values were filed as active, the others as inactive; ? = inconclusive; . = not tested or not shown; [ ] = remark or other dose. The call rests on the fitted dose curve; in most records, active means well fitted curve in the direction sought with a large enough effect; inconclusive means small, poorly fitted or top-dose-only effect, or another doubt; inactive means no such curve, though single readings can be large; an effect the other way counts as inactive or inconclusive. Potency means the concentration at half of the fitted maximal effect.

SMILES	Nrf2 activator	Nrf2 inh	ELG1 repair inh	A549 tox-1	IDH1 R132H inh	FLuc enzyme inh	A549 tox-2	Nrf2 ARE inh
O=C(NC1CCN(Cc2ccccc2)CC1)c1ccc2c(c1)[nH]c(=O)n2Cc1ccc(F)cc1	6.9%	4.61µM*	-9.2%	?	-2.2%	0.5%	-15.5%	9.2µM*
CCCC[n+]1c(/C=C/c2c(OC)cc(OC)cc2OC)ccc2ccccc21	.	.	.	.	.	2.2%	?	1.64µM*
CCCNc1nc2c(c(=O)n(C)c(=O)n2C)n1CCC(C)C	3.3%	9.2µM*	?	-19.9%	0.5%	1.9%	-4.6%	?
COc1ccc(-n2c(-c3ccccc3)c[n+]3c2CCC3)cc1	0.4%	9.2µM*	?	-12.3%	4.3%	0.9%	-12.2%	6.51µM*
O=c1[nH]c(SCc2nc3c(cnn3-c3ccccc3)c(=O)[nH]2)nc2ccccc12	-0.3%	.	?	-15.6%	5.6%	.	.	.
COc1cc(-c2csc(N3CCOCC3)n2)cc(OC)c1OC	3.1%	-11.6%	-8.8%	-3.6%	9.2%	.	.	.
CCC(=O)c1ccc(OCc2ccc(C(=O)c3ccccc3)cc2)cc1	0.2%	7.31µM*	?	?	-0.8%	-2.0%	-2.4%	8.2µM*
Cc1ccsc1CNc1ncnc2ccc(-c3ccc4c(c3)OCO4)cc12	.	?	.	-3.8%	.	.	.	.
O=S(=O)(Nc1cc(Br)cc2cccnc12)c1cccc2ccccc12	.	2.31µM*	.	?	.	-1.3%	?	7.31µM*
Cc1ccc(-n2nc3c(=O)n(C(C)C(=O)NCc4ccc(OC(C)C)cc4)nc(C)c3c2C)cc1 (stereo not drawn)	-1.5%	1.84µM*	.	-3.7%	-17.0%	1.5%	-11.3%	8.2µM*
COc1ccc(-n2c(-c3ccc(Br)cc3)c[n+]3c2CCC3)cc1	-0.6%	4.61µM*	1.83µM*	-13.0%	-7.2%	0.7%	-0.5%	-35.8%
CC1(c2ccc3ccccc3c2)NC(=O)N(CC(=O)N2CCN(Cc3ccc(C#N)cc3)CC2)C1=O (stereo not drawn)	2.1%	0.411µM*	-14.7%	-14.3%	-0.2%	0.1%	1.8%	0.82µM*
CCOC(=O)N1CCN(C(=O)c2cc3cc(OC)c(OC)cc3[nH]2)CC1	0.0%	0.6%	23.3%	-5.4%	2.4%	.	.	.
O=C(CCN1C(=O)/C(=C/c2ccccc2Cl)SC1=S)NNC(=O)c1cccnc1	8.6%	4.5%	14.2%	-4.4%	6.7%	.	.	.
Nc1nc(Cl)nc2c1ncn2[C@H]1C[C@H](O)[C@@H](CO)O1	0.4%	0.013µM*	-4.2%	1.7%	-6.1%	-10.7%	1.0%	5.8µM*
Cc1ccc2c(c1)[nH]c1c(N3CCN(Cc4ccccc4)CC3)ncnc12	-1.6%	8.2µM*	18.4µM*	?	10.3%	-29.1%	?	11.6µM*
Cc1ccc(-n2nc(C(=O)N3CCCCC3)c(=O)n(C)c2=O)cc1	0.4%	.	.	11.4%	-15.2%	.	.	.
O=C(NCCCCc1ccccc1)c1cccc(NC(=O)C2CC2)c1	0.5%	-7.7%	.	?	1.0%	.	.	.
CCCCCCn1c(NCC)nc2c1c(=O)n(C)c(=O)n2C	0.9%	3.66µM*	5.8µM*	-17.3%	-7.4%	1.0%	-7.4%	5.8µM*
O=C(/C=C/c1cccc([N+](=O)[O-])c1)OCC(=O)N1CCCCC1	17.3%	.	.	.	8.5%	.	.	.
Cc1ccc2nc(-c3cccs3)c(Nc3c(C)cccc3C)n2c1	16.9%	0.6%	.	-1.8%	?	.	.	.
Cc1ccc2c(c1)c(/C=C/c1cc[n+](C)cc1)c(C)n2C	-2.2%	3.66µM*	?	?	4.5%	-8.4%	?	6.51µM*
Cc1ccc(Cl)cc1N1CCN(C(=O)CSc2nnc3n2C(C)(C)Cc2ccccc2-3)CC1	0.2%	6.51µM*	11.6µM*	?	3.6%	-0.4%	?	6.51µM*
COc1cc(OC)c(/C=C/c2ccc3ccccc3[n+]2C)c(OC)c1	.	.	.	.	.	0.5%	?	1.64µM*
CCc1c(C(C)=O)oc2ccc3c(C)cc(=O)oc3c12	6.1%	18.7%	-3.7%	0.4%	0.3%	.	.	.
SMILES	Nrf2 activator	Nrf2 inh	ELG1 repair inh	A549 tox-1	IDH1 R132H inh	FLuc enzyme inh	A549 tox-2	Nrf2 ARE inh
O=C(CCCN1C(=O)/C(=C/c2ccccc2Cl)SC1=S)NNC(=O)c1ccc(Cl)cc1	-1.5%	8.2µM*	22.0%	0.1%	1.8%	-4.6%	-21.9%	7.31µM*
COc1cc(OC)cc(-c2cc3nc(C)c(CCC(=O)NCc4ccccc4)c(C)n3n2)c1	-1.7%	7.31µM*	20.6µM*	1.7%	0.0%	-17.7%	3.3%	7.31µM*
CCN(CC)S(=O)(=O)c1ccc(NC(=O)c2ccc(N3CCCC3=O)cc2)cc1	-0.2%	1.46µM*	?	-15.8%	14.7%	-1.1%	-5.5%	7.31µM*
CC(C)(C)C(=O)Cn1c(=O)n(-c2ccccc2)c(=O)c2c3c(sc21)CCC3	-0.7%	-19.1%	.	-20.9%	24.3%	.	.	.
O=C1c2ccccc2-n2c1nc1ccccc1c2=O	4.3%	5.17µM*	?	-19.7%	-9.7%	-26.4%	16.4µM*	6.51µM*
COCCN(CC(=O)NC1CCCCC1)C(=O)/C=C/C(=O)c1ccc(OC)cc1O	-3.5%	?	16.1%	?	-1.2%	.	.	.
Cc1cccc(N2CCN(C(=O)C3CCC(CNS(=O)(=O)c4cccs4)CC3)CC2)c1C (stereo not drawn)	2.6%	6.51µM*	9.2µM*	-20.5%	-1.6%	0.3%	-17.2%	8.2µM*
Cc1c(NS(=O)(=O)c2cccs2)cccc1-c1nc2cccnc2s1	3.2%	3.8%	?	-2.8%	-7.2%	.	.	.
NC(=S)N/N=C/c1ccc(C(F)(F)F)cc1	-0.9%[9.22 µM]	?	-4.5%	-2.5%	-0.8%	.	.	.
COc1cc(/C=C2\SC(=Nc3ccccc3)N(CCc3c[nH]c4ccccc34)C2=O)ccc1OC(C)C(=O)O (stereo not drawn)	3.4%	2.2%	-3.1%	-4.3%	?	.	.	.
CCCN1C(=O)C(Cc2nc3ccccc3c(=O)n2CC)c2cc(Br)ccc21 (stereo not drawn)	2.8%	-2.6%	.	-7.4%	1.9%	.	.	.
NC(=S)N/N=C/c1ncc(C(F)(F)F)cc1Cl	10.3%	4.11µM*	?	?	-5.4%	-1.5%	?	5.17µM*
